{
  "source": "PubChem BioAssay AID720650",
  "about": "(Broad Institute, 2013)",
  "note": "Values without a mark were called inactive. Calls of active or inactive are those of the source. How the calls were made is not given here.",
  "data": [
    {"test": "C difficile toxins, biochemical counterscreen, UDPG substrate absence, confirmatory dose response (AID 720650)", "conditions": "series mostly up to 19.5 µM", "values": [
      {"smiles": "CCOc1ccccc1/C=C/c1onc(C)c1S(=O)(=O)N1CCC(C(=O)NC(C)(C)C)CC1", "AC50": "inactive"},
      {"smiles": "COc1cccc(-n2c(SCC(=O)N3CCOCC3)nnc2-c2c[nH]c3ccccc23)c1", "AC50": "inactive"},
      {"smiles": "Cn1c(=O)c2c([nH]c(=S)n2Cc2ccc(Cl)cc2)n(C)c1=O", "AC50": "inactive"},
      {"smiles": "O=C(OCC(=O)N1CCCc2ccccc21)c1ccc(C(F)(F)F)cc1", "AC50": "inactive"},
      {"smiles": "COc1cc2[nH]c(=S)nc(NCCC(C)C)c2cc1OC", "AC50": "inactive"},
      {"smiles": "Cc1ccc(C)c2c1cc(C)c1nnc(SCC(=O)NCc3ccc4c(c3)OCO4)n12", "AC50": "13.1 µM (active)"},
      {"smiles": "CS(=O)(=O)N1CCc2cc(C(=O)Nc3ccc(O)cc3)ccc21", "AC50": "14.8 µM (active)"},
      {"smiles": "COc1ccc(C2=NS(=O)(=O)N(C)C(C(=O)NCc3ccc4c(c3)OCO4)=C2)cc1OC", "AC50": "inactive"},
      {"smiles": "Cc1ccc(C(=O)Nc2ccc(O)cc2C(=O)O)cc1C", "AC50": "> 39 µM"},
      {"smiles": "O=c1[nH]c(/C=C\\c2ccc(O)cc2)nc(O)c1[N+](=O)[O-]", "AC50": "12.2 µM (active)"},
      {"smiles": "CCOC(=O)c1cccc(NC(=O)CCNS(=O)(=O)c2cccc3nonc23)c1", "AC50": "inactive"},
      {"smiles": "CCN(CC)CCNC(=O)C1CCN(S(=O)(=O)c2c(C)noc2/C=C/c2ccccc2F)CC1", "AC50": "inactive"},
      {"smiles": "C[C@@H]1CN([C@@H](C)CO)S(=O)(=O)c2ccc(C#Cc3ccncc3)cc2O[C@H]1CN(C)C(=O)C1CC1", "AC50": "inactive"},
      {"smiles": "Cc1cc(O)ccc1NC(=O)c1ccccc1", "AC50": "17.9 µM (active)"},
      {"smiles": "CSc1ccccc1NC(=O)C1=CC(c2ccc(C)cc2)=NS(=O)(=O)N1C", "AC50": "inactive"},
      {"smiles": "O=C(CSc1ccccc1)Nc1cc(S(=O)(=O)N2CCOCC2)ccc1N1CCOCC1", "AC50": "inactive"},
      {"smiles": "Cc1nc(SCC(=O)N2CCNC2=O)c(C#N)c(C)c1C", "AC50": "inactive"},
      {"smiles": "O=C(O)c1ccccc1C(=O)c1ccc2c(c1)N(Cc1cccc(F)c1)C(=O)CO2", "AC50": "19 µM (active)"},
      {"smiles": "O=[N+]([O-])c1ccc(S(=O)(=O)Nc2nc(-c3ccccc3)cs2)cc1", "AC50": "inactive"},
      {"smiles": "CSc1ccc(/C=N/N2CCN(Cc3ccc(Cl)cc3)CC2)cc1", "AC50": "inactive"},
      {"smiles": "COc1ccc(SC[C@H](C)CN2CC[C@H](NC(=O)OCc3ccccc3)CCC2=O)cc1", "AC50": "inactive"},
      {"smiles": "CN1C(=O)c2cc(NC(=O)Nc3ccccc3Cl)ccc2OC[C@H]2O[C@@H](CC(=O)NCCCN3CCOCC3)CC[C@H]21", "AC50": "inactive"},
      {"smiles": "CC(C)OC(=O)C(=O)NNc1ccccc1", "AC50": "1.35 µM (active)"},
      {"smiles": "COC(=O)Cc1ccc(NC(=S)NCc2ccc(OC)cc2)cc1", "AC50": "inactive"},
      {"smiles": "COc1ccc(C(=O)Nc2c(-c3cccs3)c(=O)c3ccccc3n2C)cc1", "AC50": "inactive"},
      {"smiles": "COc1ccc(C2=NS(=O)(=O)N(C)C(C(=O)N3CCc4ccccc4C3)=C2)cc1OC", "AC50": "inactive"},
      {"smiles": "Cc1ccc2c(C)c3ccc4ccccc4c3c[n+]2c1", "AC50": "inactive"},
      {"smiles": "COc1ccc(C(CNC(=O)c2oc3ccc(OC)cc3c2C)N2CCCC2)cc1", "note": "(centres undefined)", "AC50": "> 39 µM"},
      {"smiles": "COc1cc(/C=N/N2C(=O)C3C4C=CC(CC4)C3C2=O)ccc1O", "note": "(centres undefined)", "AC50": "inactive"},
      {"smiles": "C[C@@H]1CN([C@@H](C)CO)C(=O)c2c(c3ccccc3n2C)-c2ccccc2CO[C@@H]1CN(C)C", "AC50": "inactive"},
      {"smiles": "CN(C)CCNC(=O)c1cc2c(s1)-c1ccc(Cl)cc1SC2", "AC50": "> 39 µM"},
      {"smiles": "CCN(C(=O)COC(=O)c1cccnc1SC)C1CCCCC1", "AC50": "inactive"},
      {"smiles": "Cn1cc(C(CO)Cc2ccccc2)c2ccccc21", "note": "(centres undefined)", "AC50": "> 39 µM"},
      {"smiles": "O=C(CSc1nc2cc(Cl)ccc2s1)c1ccco1", "AC50": "> 39 µM"},
      {"smiles": "Clc1cccc(-c2ccc3ncnc(NCc4cccs4)c3c2)c1", "AC50": "inactive"},
      {"smiles": "CC(C)CC(=O)N1CCN(Cc2ccc(Br)cc2)CC1", "AC50": "inactive"},
      {"smiles": "O=C(NC(=S)NNC(=O)c1ccccc1F)c1cccnc1", "AC50": "inactive"},
      {"smiles": "CC(=O)Nc1cccc(NC(=O)c2ccc(Br)cc2)c1", "AC50": "inactive"},
      {"smiles": "COc1ccc(C2=NS(=O)(=O)N(C)C(C(=O)N3CCN(C)CC3)=C2)cc1", "AC50": "inactive"}
    ]}
  ]
}
